Measurements as given in PubChem BioAssay AID488975 (Johns Hopkins Ion Channel Center, 2010).
The whole screen tested about 310,000 compounds, of which about 2,600 (0.84%) were called active.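 The calls were made as follows: active = B-score over 3 SD under the library average, and starting fluorescence ratio not unusually high; inactive = the rest.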 The entries come from a sample that favours actives as a whole.

Target: High affinity choline transporter 1 (Homo sapiens) (UniProt Q9GZV3)
Experiment: inhibits the human high affinity choline transporter (AID 488975);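 as to B-score: choline stimulus applied at its EC90 after an EC20 pre-addition; B-score computed on integrated fluorescence ratio after choline addition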
Conditions: CHT-expressing cells, membrane potential dye, choline response, at 10 µM; stronger effect = lower value

High affinity choline transporter 1 (Homo sapiens), sequence (Q9GZV3 whole entry, looked up): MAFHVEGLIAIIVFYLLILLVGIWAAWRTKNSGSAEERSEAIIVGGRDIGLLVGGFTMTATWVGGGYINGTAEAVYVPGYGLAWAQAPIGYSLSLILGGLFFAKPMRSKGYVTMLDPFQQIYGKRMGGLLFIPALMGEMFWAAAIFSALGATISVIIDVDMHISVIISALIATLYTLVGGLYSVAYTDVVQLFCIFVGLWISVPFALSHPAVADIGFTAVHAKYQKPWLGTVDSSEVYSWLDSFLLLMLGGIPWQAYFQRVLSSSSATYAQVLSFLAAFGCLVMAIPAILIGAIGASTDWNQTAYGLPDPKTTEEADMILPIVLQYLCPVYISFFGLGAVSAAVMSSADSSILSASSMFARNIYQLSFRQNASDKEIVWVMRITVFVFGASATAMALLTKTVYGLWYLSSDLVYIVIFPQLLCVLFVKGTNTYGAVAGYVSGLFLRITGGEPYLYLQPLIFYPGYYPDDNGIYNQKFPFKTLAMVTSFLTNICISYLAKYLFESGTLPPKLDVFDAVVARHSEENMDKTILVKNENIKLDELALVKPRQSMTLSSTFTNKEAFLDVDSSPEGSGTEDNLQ

B-score, active:
CCC(C)c1ccc(NC(=S)NCc2ccccn2)cc1 (stereo unspecified) -9.17, CCN(CC)Cc1c(C(=O)N/N=C/c2cccc(OCc3ccc(F)cc3)c2)nnn1-c1nonc1N -5.26, CN(Cc1ccccc1)CC(O)COc1ccc(CNCc2cc3ccccc3s2)cc1 (stereo unspecified) -5.57, O=C(c1cccs1)C1C(c2ccc(Br)cc2)NC(=S)NC1(O)C(F)(F)F (stereo unspecified) -8.32, Cc1nn(CC(=O)NCC2CCCO2)c(=O)c2cc3ccccc3n12 (stereo unspecified) -5.7, COc1ccc(OCC(=O)OCCN(C)C)cc1 -11, Cn1c2ccccc2c(=O)c2c(O)cccc21 -5.96, CCCCOc1ccc(Cl)cc1CSc1nncn1N -4.96, N=c1n(Cc2ccc(Cl)cc2)c2ccccc2n1CC(O)c1ccco1 (stereo unspecified) -5.25, O=c1c2ccccc2nnn1CSc1nc2sc3c(c2c(=O)n1CC1CCCO1)CCC3 (stereo unspecified) -11.3, Cc1ccc(C(=O)N/C(=C/C=C/c2ccccc2)C(=O)NCc2ccco2)cc1 -7.21

B-score, inactive:
CCOC(=O)c1ccc(NC(=O)c2cccnc2)cc1, O=S(=O)(Nc1ccccn1)c1cccc(S(=O)(=O)c2ccc(Cl)cc2)c1, CCCCC(=O)Nc1cc(C)c2c(=O)oc3ccccc3c2n1, CCOC(=O)/C(C#N)=C/c1ccc(N2CCCCC2)cc1, CCOc1ccccc1Nc1ccc(C(=O)O)cc1[N+](=O)[O-], Cc1ccc(S(=O)(=O)NCCC(=O)NC2CCN(Cc3ccccc3)CC2)cc1, O=C(NCc1ccco1)/C(=C/c1ccco1)NC(=O)c1ccccc1, CCc1ccc(NC(=O)CN2C(=O)COc3ccc(S(=O)(=O)N4CCCC4)cc32)cc1, COc1ccc(C(=O)c2c(C)oc3cc([N+](=O)[O-])c(O)c([N+](=O)[O-])c23)cc1, O=c1c(Cl)c(NC2CC2)cnn1-c1ccccc1, COc1ccccc1C(=O)NC(CCSC)C(=O)N1CCN(C/C=C/c2ccccc2)CC1 (stereo unspecified), CCOC(=O)N1CCN(C(=O)c2ccc(S(=O)(=O)Nc3cccc(C(F)(F)F)c3)cc2)CC1, Cc1ccc(C(=O)NCCN2CCOCC2)cc1C, COc1cccc(N2CC(NC(=O)c3ccc4ccccc4c3)CC2=O)c1 (stereo unspecified), COc1ccc(N2CCN(S(=O)(=O)c3cc4c5c(c3)C(C)C(=O)N5CCC4)CC2)cc1 (stereo unspecified), CCOc1ccccc1N1CN(Cc2ccccc2)CNC1=S, CCCCn1c(N)c(N(CCC(C)C)C(=O)CC2OC(=O)c3ccccc32)c(=O)[nH]c1=O (stereo unspecified), CC(C)n1c(=O)[nH]c2cc(C(=O)Nc3ccccc3)ccc21, COc1ccc(N(C)S(=O)(=O)c2ccc3c(c2)CC(C)N3C(=O)C2CC2)c(OC)c1 (stereo unspecified), Cc1ccc([C@@H]2CC=C(C(=O)O)[C@H](c3cccc(Cl)c3)N2S(=O)(=O)c2ccc(C)cc2)cc1, O=C(NCCC1CCCCN1S(=O)(=O)c1cccs1)C(=O)Nc1ccc(F)cc1F (stereo unspecified), Cc1ccc(N(Cc2ccc(C(=O)Nc3ccccc3C(=O)NCc3ccco3)cc2)S(C)(=O)=O)cc1C, Cc1n[nH]c(=O)c2c(NC(=O)CSc3ccccc3F)oc(C)c12, Cc1csc(=O)n1CC(=O)OCC(=O)N(CC(C)C)c1c(N)n(Cc2ccccc2)c(=O)[nH]c1=O, Cc1ccc(NNC(=O)c2c(F)cccc2Cl)cc1Cl, COc1ccc2c(c1)O/C(=C\c1ccccc1O)C2=O, CN(C)c1ccc(CNC(=O)CN2C(=O)COc3ccc(S(=O)(=O)N4CCCC4)cc32)cc1, Cc1ccc(NC(=O)CN2CCc3ccccc3C2)cc1C, Cc1cc(NC(=O)Cn2nc(C(F)(F)F)c3c2CCCC3)no1, COc1ccccc1C(=O)Nc1ccccc1C(=O)Nc1ccccc1, O=C(CN1C(=O)CSc2ncccc21)N1CCOCC1, CCN(CC)c1ccc(/C=N/Nc2nc(C)cc(C)n2)c(O)c1, O=S(=O)(NCCc1csc(-c2ccccc2)n1)c1cccnc1, COc1ccc(-n2nnnc2SCC(=O)c2ccc(OC)c(OC)c2)cc1, COc1cc(C(=O)NCC(=O)NCCSc2ccc(Br)cc2)cc(OC)c1OC, Cn1cccc1/C=C1\SC(=S)N(NC(=O)c2ccc(Cl)cc2)C1=O, CCOC(=O)N1CCN(C(=O)CN(c2ccc(C)c(C)c2)S(=O)(=O)c2ccccc2)CC1, CC1CCN(c2ccc(C(=O)Nc3nnc(C4CC4)s3)cc2[N+](=O)[O-])CC1, CCCCCCCN=C(C)c1ccccc1O, COc1cc(C(=O)N(C)Cc2cccc(OC)c2OC)ccc1OCC(=O)Nc1cccc(C(F)(F)F)c1, NC(=O)NCCCC(=O)O, CCC1Nc2ncnc(N3CCN(c4ccccc4)CC3)c2N(Cc2ccc(Cl)cc2)C1=O (stereo unspecified), CCOC(=O)N1CCN(S(=O)(=O)c2ccc(OC)cc2)CC1, O=C(Nc1ccncc1)c1ccccc1[N+](=O)[O-], Cc1cc(OCC(=O)N(C)c2c(N)n(Cc3ccccc3)c(=O)[nH]c2=O)c(C(C)C)cc1Cl, Cc1cc(C)n(-c2ccc(Cl)c(C(=O)O)n2)n1, CCOc1ccc(C(=O)Nc2ccc(S(=O)(=O)Nc3cc(C)on3)cc2)cc1, COCCn1c(CN(Cc2ccccc2)Cc2ccccc2)nc2c1c(=O)n(C)c(=O)n2C, CCN1C(=O)[C@@H]2[C@@H](c3ccc(-c4ccc(OC)cc4)c(OC)c3)N3CCC[C@@]3(C(=O)OC)[C@@H]2C1=O, Nc1nonc1-n1nnc(C(=O)N/N=C/c2ccccc2O)c1CN1CCCC1
